# Test results published in the supplement of paper PMC12339681.
# Where a name gives a salt, the structure may show the parent alone.
# Tested on: PBMC-derived induced microglia-like cells (piMGLC)
# Assay: synaptosome phagocytic index relative to DMSO control (fraction of DMSO); higher = more phagocytosis
# Settings: concentration: 10 uM (2 uM for compounds listed in Table S2); pretreatment time: 24 h; assay time: 3 h
row,Compound,synaptosome phagocytic index
1,Fc1ccc(-c2ccc3c(c2)[nH]c2ccncc23)cn1,0.711
2,Cn1cc2cc(C(F)(F)c3nnc4ccc(-c5cnn(C6CC6)c5)nn34)c(F)cc2n1 [Bozitinib],0.851
3,CNCCC=C1c2ccccc2CCc2ccccc21 [Nortriptyline_(hydrochloride)],0.487
4,CN1CCN(C2=Nc3ccccc3Oc3ccc(Cl)cc32)CC1 [Loxapine],0.272
5,NC(=O)N1c2ccccc2C=Cc2ccccc21 [Carbamazepine],0.865
6,O=c1c(-c2ccc(O)cc2)coc2cc(O)cc(O)c12 [Genistein],0.792
7,CNS(=O)(=O)CCc1ccc2[nH]cc(C3CCN(C)CC3)c2c1 [Naratriptan_(hydrochloride)],1.3
8,CNCCCC1c2ccccc2C=Cc2ccccc21 [Protriptyline_(hydrochloride)],0.93
9,NC12CC3CC(CC(C3)C1)C2 [Amantadine_(hydrochloride)],1.02
10,Cc1nc2n(c(=O)c1CCN1CCC(c3noc4cc(F)ccc34)CC1)CCCC2O (configuration not stated) [Paliperidone],0.852
11,COc1ncc(F)cc1CNc1ccc(Cc2c[nH]c3ncc(C)cc23)c(F)n1 [PLX5622_(hemifumarate)],0.966
12,CCCCN1C[C@H](O)[C@@H](O)[C@H](O)[C@H]1CO [Miglustat_(hydrochloride)],1.04
13,CC(C)NCC(O)COc1cccc2ccccc12 (configuration not stated) [Propranolol_(hydrochloride)],1.1
14,CC1(C)O[C@@H]2[C@@H](CO[C@@]3(COS(N)(=O)=O)OC(C)(C)O[C@@H]23)O1 [Topiramate],1.08
15,CC#Cc1cncc(-c2ccc3c(c2)[C@@]2(N=C(C)C(N)=N2)[C@]2(CC[C@H](OC)CC2)C3)c1 [Lanabecestat],1.03
16,Cc1ccc(C(=O)c2cc(O)c(O)c([N+](=O)[O-])c2)cc1 [Tolcapone],0.526
17,CCc1cc(F)c2nc(N3CCC(NC4CCOCC4)CC3)c(-c3nc(C)no3)c(C)c2c1,1.21
18,O=C(NCc1ccc(F)cc1)N1CCN2C(=O)OC(c3ccccc3)(c3ccccc3)C2C1 (configuration not stated),0.552
19,FC(F)(F)c1ccc(CNc2ccc(Cc3c[nH]c4ncc(Cl)cc34)cn2)cn1 [Pexidartinib],0.587

row,Compound,synaptosome phagocytic index
1,COc1cc(/C=C/C(=O)NCCn2c(C)cc3ccccc32)cc(OC)c1OC,0.832
2,COc1ncccc1-c1cnn2ccc(N3CCN(C(=O)OC(C)C)CC3)nc12,0.708
3,CC1(C)S[C@@H]2[C@H](NC(=O)[C@H](NC(=O)N3CCN(S(C)(=O)=O)C3=O)c3ccccc3)C(=O)N2[C@H]1C(=O)O [Mezlocillin_(sodium)],0.977
4,Cc1nc(Nc2ncc(C(=O)Nc3c(C)cccc3Cl)s2)cc(N2CCN(CCO)CC2)n1 [Dasatinib],0.243
5,CCN1CCN(Cc2ccc(Nc3ncc(F)c(-c4cc(F)c5nc(C)n(C(C)C)c5c4)n3)nc2)CC1 [Abemaciclib],0.228
6,COc1cc2nc(N(C)CCCNC(=O)C3CCCO3)nc(N)c2cc1OC (configuration not stated) [Alfuzosin],0.938
7,CCCN[C@H]1CCc2nc(N)sc2C1 [Pramipexole],0.882
8,C[C@H]1[C@H](NC(=O)/C(=N\OC(C)(C)C(=O)O)c2csc(N)n2)C(=O)N1S(=O)(=O)O [Aztreonam],0.528
9,CN(C)c1ncc(/C=C/c2nc3ccc(OCCF)cc3o2)s1,0.356
10,CN/C(=N\CCSCc1nc[nH]c1C)NC#N [Cimetidine],1.07
11,Cc1nc2c([nH]1)-c1ccccc1N(C(=O)c1ccc(NC(=O)c3ccccc3-c3ccccc3)cc1)CC2 [Conivaptan_(hydrochloride)],0.827
12,CN(C)CCCN1c2ccccc2CCc2ccc(Cl)cc21 [Clomipramine_(hydrochloride)],0.39
13,CN(C)CCC=C1c2ccccc2CCc2ccccc21 [Amitriptyline_(hydrochloride)],0.997
14,C[C@@H]1O[C@@H]1P(=O)(O)O [Fosfomycin_(sodium)],1.11
15,CCC(=N\O)/C(C)=C/c1ccc(F)cc1,0.93
16,Nc1nc(=O)n([C@@H]2CS[C@H](CO)O2)cc1F [Emtricitabine],0.777
17,C=CC(=O)Nc1cc(Nc2nccc(-n3cc(CN(C)C)c(-c4ccccc4)n3)n2)c(OC)cc1N1CCOCC1 [Lazertinib],0.0589
18,CCC(=O)NCC[C@@H]1CCc2ccc3c(c21)CCO3 [Ramelteon],0.767
